Screening results from PubChem.
An excerpt weighted towards active compounds, which were near 3.4% of everything screened.
FBW7 activator: activators of human E3 ligase FBW7 | Q969H0 | AlphaScreen FBW7–phospho-cyclin E peptide binding, activator screen | AID 1259310 | actives 0.13% (n = 650,000) | normalized activity (activation), % at 26.1 µM; in the data active = normalized activity above about 1.9%;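 note: purified mutant Fbw7 with reduced substrate affinity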
MITF inh: blocks human microphthalmia-associated transcription factor. AID 1259374. AlphaScreen MITF homodimerization, bead proximity signal. actives 0.91% (n = 650,000). inhibition, % at 2.6 µM. O75030; in the data active = inhibition above about 50%;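 note: 0% = vehicle wells with protein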
Target sequence (O75030 whole entry, looked up): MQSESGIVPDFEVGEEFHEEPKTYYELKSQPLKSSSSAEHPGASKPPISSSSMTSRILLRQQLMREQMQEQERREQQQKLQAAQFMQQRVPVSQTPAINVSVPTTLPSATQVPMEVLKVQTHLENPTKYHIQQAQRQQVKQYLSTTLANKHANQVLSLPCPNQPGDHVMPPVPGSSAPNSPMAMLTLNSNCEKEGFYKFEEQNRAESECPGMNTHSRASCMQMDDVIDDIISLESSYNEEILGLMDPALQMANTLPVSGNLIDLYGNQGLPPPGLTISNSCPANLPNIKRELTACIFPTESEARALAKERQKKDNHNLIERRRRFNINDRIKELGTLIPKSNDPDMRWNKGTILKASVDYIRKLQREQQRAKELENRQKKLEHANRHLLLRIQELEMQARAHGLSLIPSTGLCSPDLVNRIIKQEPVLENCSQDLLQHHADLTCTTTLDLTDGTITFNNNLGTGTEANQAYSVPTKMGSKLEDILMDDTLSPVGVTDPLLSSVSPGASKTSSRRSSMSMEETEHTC
TEAD-YAP inh: TEAD-YAP interaction inhibition; HEK-TIYL cells, TEAD-Gal4/YAP UAS-luciferase luminescence; inhibition, % at 9.12 µM; actives 1.4% (n = 640,000); AID 1259422; in the data active = inhibition above about 32%;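 note: 0% = median of test compound wells and 100% = reference inhibitor wells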
GPR151 activ: activates the human receptor GPR151 | activation, % at 11.2 µM | actives 1% (n = 650,000) | AID 1508602 | PathHunter beta-arrestin GPR151 cells, luminescence | Q8TDV0; in the data active = activation above about 4.9%;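 note: 0% = median of compound wells and 100% = cells with positive control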
The depositor's hits bear a star.

SMILES	FBW7 activator	MITF inh	TEAD-YAP inh	GPR151 activ
COc1ccc(-n2nnc3c(=O)n(Cc4ccccc4Cl)cnc32)cc1OC	0	-5	-3	-1
Cc1ccc(C)c(NC(=O)C(C)N2Cc3ccccc3C2=O)c1 (centres undefined)	0	-10	-5	0
Cn1c(-c2ccccc2)cn2cc(-c3ccccc3)nc12	0	-9	100*	-2
CCOc1ccc(Nc2nc(-c3ccc(OC)c(OC)c3)c(CC(=O)O)s2)cc1	0	0	34*	1
Brc1ccc(C2=Nn3c(nnc3-c3ccccc3)SC2)cc1	0	10	-6	0
Cc1cccc(Cc2cnc(NC(=O)CCc3ccc(C)o3)s2)c1	0	14	32*	0
Cc1ccoc1C(=O)Nc1ccc2ccccc2c1	0	8	41*	-9
CCSc1nc(SCC)c2c3c([nH]c2n1)COC(C)(C)C3	0	-18	-17	0
CCc1nnc(SC(CC)C(=O)N2CCOCC2)c2cc3occc3n12 (centres undefined)	0	0	-9	-1
CCc1ccc(C2NC(=O)NC(C)=C2C(=O)OCc2ccc3c(c2)OCO3)cc1 (centres undefined)	0	-3	55*	-1
CCC(=O)Nc1ccc(C2=Nn3c(COc4ccc(OC)cc4)nnc3SC2)cc1	0	-5	48*	-2
N#CC1=C(N)Oc2c(ccc3cccnc23)C1c1cccc([N+](=O)[O-])c1 (centres undefined)	0	9	49*	1
COC(=O)c1nnn(-c2nonc2N)c1CSC1=NCCS1	0	3	13	-1
O=C(CNCCCN1CCOCC1)Nc1ccccc1	0	50	2	0
CCOC(=O)COc1ccc2c(C)c(-c3ccc(OC)c(OC)c3)c(=O)oc2c1	2.0*	-15	6	1
Nc1ccc(C(=O)Nc2nc3cc4sc(NC(=O)c5ccc(N)cc5)nc4cc3s2)cc1	6.7*	-86	-1	-1
OCCNc1nc(Nc2ccccn2)nc2c1ncn2-c1ccccc1	0	8	34*	0
CC1(C)C(c2ccccc2)=[N+]([O-])C(C(=O)O)N1O (centres undefined)	0	0	0	0
C/C(=N/NC(=O)c1ccc(O)c(O)c1)c1ccc(C)cc1	0	7	-9	-1
CCN1/C(=C/c2ccc3ccccc3[n+]2CC)Sc2c1ccc1ccccc21	0	43	87*	1
Cc1ccc2nc(-c3ccc(F)cc3)cn2c1	0	-16	93*	-10
O=C1NC(=O)/C(=C\c2ccccc2OCc2ccccc2F)N1	0	-1	-11	0
Cc1ccc(-c2nc(N)sc2-c2ccc([N+](=O)[O-])cc2)cc1	0	11	37*	1
O=C(c1cc(N2C(=O)CCS2(=O)=O)ccc1Cl)N1CCCc2ccccc21	0	-4	-3	0
COCCN=c1scc(-c2ccc(Cl)cc2)n1/N=C/c1ccc2c(c1)OCCO2	0	20	-18	3
SMILES	FBW7 activator	MITF inh	TEAD-YAP inh	GPR151 activ
N#CC1=C(N)Oc2c(c(=O)oc3ccccc23)C12C(=O)Nc1ccc(Br)cc12 (centres undefined)	0	4	4	1
Cc1ccc(NC(=O)Nc2nnc(C(C)c3ccccc3)s2)cc1 (centres undefined)	0	3	-1	-1
CCOC(=O)c1ccc(NC(=O)CSc2ccc(-c3cccc([N+](=O)[O-])c3)nn2)cc1	1	18	-6	-1
COc1ccccc1N1CCN(Cc2cc([N+](=O)[O-])c(O)c3ncccc23)CC1	-1	28	6	-1
COCC(C)n1c(C)cc(C(=O)COC(=O)c2oc3ccccc3c2C)c1C (centres undefined)	0	5	0	-1
Oc1ccc(CCNc2ncnc3nc(N4CCN(c5ccccn5)CC4)[nH]c23)cc1	0	10	39*	0
CC(C)Oc1ccc(C(=O)Nc2nc(-c3ccc(F)cc3F)cs2)cc1	0	-10	38*	-1
COc1ccc(C2CC(c3ccc(C)cc3)=NN2C(=O)CCCC(=O)O)cc1 (centres undefined)	0	-7	-11	1
N#Cc1c2c(c(Cl)n3c1nc1ccccc13)CCC2	1.9*	11	2	0
COC(=O)c1ccc(/C=C(\C(=O)C(=O)O)c2ccc3ccccc3n2)cc1	0	11	60*	-2
COc1cccc2cc(-c3cc4cccc(OC)c4oc3=O)c(=O)oc12	0	4	11	1
CCc1ccc(C2=CC(c3ccccc3F)n3c(nc4ccccc43)N2)cc1 (centres undefined)	0	-6	68*	-7
CCSc1nnc(-c2ccc(OC)cc2)n1N	0	-12	-10	-1
O=C(/C=C/Nc1ccc(F)cc1F)c1ccccc1	0	-23	84*	-2
O=Cc1ccccc1OCC(=O)Nc1ccccc1	1	15	32*	-3
CC1=Nc2cc(C(=O)N3CCN(C)CC3)ccc2Sc2ccccc21	0	-9	-6	1
COc1ccccc1NC(=O)c1cnc(Nc2ccccc2OC)c2ccccc12	1	-5	45*	1
Cc1ccc2c(C)nc(Nc3nc(C)c(C)c(=O)[nH]3)nc2c1	0	28	44*	-1
CCCOc1ccc(C2Oc3ccc(Br)cc3C3CC(c4ccccc4)=NN32)cc1 (centres undefined)	0	8	-56	-2
S=c1nc(-c2ccncc2)[nH][nH]1	0	-8	3	1
O=C1CCCN1CCCNc1nc(Nc2ccc(N3CCOCC3)cc2)c2ncn(-c3ccsc3)c2n1	0	19	47*	0
COC(=O)c1c(NC(=O)CSc2nnc(N)s2)sc(C)c1C	0	-2	1	1
COc1ccc(-c2nnc3n2N=C(c2ccc4c(c2)OCCO4)CS3)cc1	0	7	46*	-1
c1cc(-c2nc3ccc(Nc4nccc(-c5cncc(N6CCOCC6)c5)n4)cc3o2)ccn1	0	4	-3	2
O=C(COc1cccc(Cl)c1)N1CCN(c2ccc3nnc(C4CC4)n3n2)CC1	0	-7	4	2
SMILES	FBW7 activator	MITF inh	TEAD-YAP inh	GPR151 activ
CC(C)Cc1nn2c(N)c(C=C3C=C(Cl)C(=O)C(Cl)=C3)c(=O)nc2s1	0	6	5	-2
Cc1cc(C)cc(NC(=O)N2CCCCCC2)c1	0	16	-4	-1
COc1cccc(C(=O)NNC(=O)Cc2ccc(-c3ccccc3)cc2)c1	1	-4	62*	1
COc1cc(C2NC(=O)NC(C)=C2C(=O)OCC(C)C)cc([N+](=O)[O-])c1O (centres undefined)	0	-1	10	0
Cc1cc([N+](=O)[O-])c(N2CCCC2)c([N+](=O)[O-])c1	1	20	4	0
CCCCNC(C)C1COc2ccccc2O1 (centres undefined)	0	9	3	0
C/C(=N\NC(N)=S)c1ccc(Cl)cc1Cl	0	6	34*	1
c1csc(CNc2ncnc3sccc23)c1	0	4	32*	1
